Molecules are shown by their SMILES. Where “and” joins values, the source holds several entries; their conditions need not be identical. Identical values can stand only once. The campaign covered roughly 230,000 compounds. About 310 (0.13%) were called active. About 2% were inconclusive and are not listed. Calls come from the whole dose curve; as a rule, active = well fitted activation curve with a large enough effect; inconclusive = small, poorly fitted or top-dose-only effect; inactive = no such curve, though single readings can be large or run the other way. This excerpt belongs to a sample that is enriched for actives.

This test in a line: qHTS Multiplex Assay to Identify Dual Action Probes in a Cell Model of Huntington: Cytoprotection (ATP).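 For cytoprotection (ATP increase): toxic huntingtin expression switched on by the ecdysone agonist tebufenozide; % of control where 0% means no effect.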 Note: nearly all actives have a fitted effect of over 45% in size. The settings on record: PC12 HTT-Q103 induced, ATP luminescence, 40 h; series mostly up to 56.4 µM; cytoprotection (ATP increase): at the top concentration. From the text:
NIH Chemical Genomics Center [NCGC]
NIH Molecular Libraries Probe Production centers Network [MLPCN]
Assay Submitter (PI): Wei Zheng
Huntington's disease is a neurodegenerative disorder caused by a trinucleotide repeat expansion in Exon 1 of the Huntingtin gene. The CAG trinucleotide encodes glutamine and polyglutamine expansions cause cell death in selective areas of the brain. Huntington polyglutamine repeats have the tendency to form aggregates which are observable in later stages of the disease. The exact nature of the aggregates, whether toxic, protective, or insignificant, is unclear.
A stable PC12 cell line containing a gene fusion of Exon 1 of the Huntingtin gene linked to GFP under the control of the inducible ecdysone promoter were used as the cell-based model of Huntington Disease for high throughput screening. Exon 1 of the Huntingtin gene contained an expansion of 103 polyglutamines (Q103) which, when expressed, caused cell death and distinct, bright GFP aggregates. The amount of cell death and the size and intensity of GFP aggregates increased over time and induction level. The cell death were quantified with a measurement of ATP content in the cells. A maximal 40-50% of cell death was observed when the Huntington gene was induced in this cell line.
We optimized this assay in a homogeneous 1536 well format. A quantitative high throughput screen (qHTS) was conducted on the PC12 cells which were induced to express the toxic fusion construct. Small molecules which prevented cell death were identified by using a luminescent ATP quantification method (Perkin Elmer's ATPlite).
PC12 cells stably containing a construct with an ecdysone inducible promoter expressing GFP fused to the exon 1 of HTTQ103 (Huntington protein which containing a 103 ployglutamine expansion) were used.
NCGC Assay Protocol Summary:
Sequence, Parameter, Description
1, Reagent, 5 uL 1500 cells/well 1536 TC treated White clear bottom plate
2, Compound, 23 nL Tebufenozide inducer (100 nM final) to all columns
3, Compound, 23 nL 40 uM to 0.5 nM Libraries
5, Reagent, 5 ul ATPLite cell death assay reagent
6, Detector, 4 sec integration with a Viewlux Luminescent
Media consisted of phenol red free DMEM + 5% equine serum (Hyclone # SH30072.03 ), 5% supplemented Bovine Calf Serum (Hyclone # SH30074.03 ), 1x pen/strep, no G418
Control columns: 1 = DMSO, 2= 2 uM teb dilns (1:1), 4 = 100 nM Teb inducer. Sample columns received 100 nM Teb.
On the technique in general: qHTS replaces the single test concentration by a dilution series.
As for `CC(C)(O)/C=C\C(=O)[C@](C)(O)[C@H]1[C@H](O)C[C@]2(C)[C@@H]3CC=C4[C@@H](C=C(O)C(=O)C4(C)C)[C@]3(C)C(=O)C[C@@]12C`, the Potency was 5.01 µM (active). Regarding `C[N+]1(C)C2CC(OC(=O)C(CO)c3ccccc3)CC1[C@@H]1O[C@H]21` (some centres undefined), the cytoprotection (ATP increase) was 17.6% [at 1.9 µM] (inactive) and 4.91% [at 1.9 µM] (inactive). The same measure, in the same setting: then `CC1=CC(=O)C2=C(C)C[C@H](O)[C@@H]3[C@@H](OC(=O)[C@H]3C)[C@H]12`, with -1.12% (inactive); and `CC(C)(O)[C@H]1[C@H]2OC(=O)[C@@H]1[C@]1(O)C[C@H]3O[C@]34C(=O)O[C@H]2[C@]14C`, with -10.1% (inactive).

(Values after PubChem BioAssay AID1471 (National Center for Advancing Translational Sciences (NCATS), 2008).)
